# Values joined by “and” are separate entries in the source; they are usually repeats but may differ in a detail not shown here. Identical values can stand only once. Results filed as inconclusive are left out. Where a structure was tested more than once in an assay, its records may differ in their call. Active and inactive are the calls of the source. How the source made its calls, unless noted: active means hit-call score of the fitted dose curve at least 0.9, where 1 is the maximum; inconclusive means response in the unintended direction; inactive means score below 0.9.
# Columns and labels:
# [1] = tested on: Sodium/Iodide Symporter (NIS), SLC5A5 (gene 6528); test: CPHEA_Stoker_NIS_Inhibition_RAIU: CPHEA's Radioactive Iodide Uptake (RAIU) Assay for Sodium/Iodide Symporter (NIS) Inhibition, Stoker and Laws Labs (AID 2283841)
# Procedure, shortened: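 Iodide uptake through human NIS is measured in an engineered HEK293T line. Cells take up 125I (329pM final) for 2 hours at room temperature alongside chemicals at 0.001–100uM. Retained radioactivity is counted, and the signal is expressed against DMSO controls.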
# [2] = CPHEA_Stoker_NIS_Cytotoxicity: Cytotoxicity Assessment for CPHEA's Radioactive Iodide Uptake (RAIU) Assay for Sodium/Iodide Symporter (NIS) Inhibition, Stoker and Laws Labs (AID 2283897);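 on AC50: active means loss of ATP signal versus DMSO meaning cytotoxicity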
# Procedure, shortened: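 ATP luminescence (Cell Titer Glo) measured viability, with loss of signal normalized to DMSO controls. Cells: hNIS-HEK293T-EPA, seeded 40 hours prior. Dosing: 0.001–100uM, 2 hours, room temperature, uptake buffer pH 7.4.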
# [3] = tested on: turtle Thyroid Hormone Receptor, alpha (TRa), gene 101949057; test: ATG_trTRa_XSP2: Attagene TRANS-FACTORIAL Multi-Species (XSP1) HepG2 Assay for turtle Thyroid Hormone Receptor, alpha (TRa) (AID 2283834);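 further: hits raise reporter mRNA over the DMSO baseline so AC50 marks activators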
# Procedure, shortened: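 Readout: reporter mRNA induction, fluorescence after RT-PCR, HpaI digestion and capillary electrophoresis. Transiently transfected HepG2, exogenous NR-Gal4 chimera driving GAL4-UAS reporter, 24 h compound exposure. Activity fitted upward relative to DMSO baseline.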
# [4] = ATG_M_61_XSP2: Attagene TRANS-FACTORIAL Multi-Species (XSP2) HepG2 Assay for M61 Transcription Factor (Internal Marker) (AID 2283835; active means hit-call score of the fitted dose curve at least 0.9, where 1 is the maximum; inactive means score below 0.9;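 further: reporter mRNA of an internal background marker read by RT-PCR and capillary electrophoresis; active means a rise in signal above the DMSO baseline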)
# Procedure, shortened: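 Signal was mRNA induction detected as fluorescence after RT-PCR and capillary electrophoresis, analysed in the gain direction with DMSO as baseline. HepG2 cells transiently carrying reporter constructs received chemicals for 24 h.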
# [5] = molecular target: zebrafish Thyroid Hormone Receptor beta (TRb), thrb (gene 30607) (UniProt Q9PVE4); test: ATG_zfTRb_XSP2: Attagene TRANS-FACTORIAL Multi-Species (XSP1) HepG2 Assay for zebrafish Thyroid Hormone Receptor beta (TRb) (AID 2283836);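 on AC50: potency for induction of reporter signal above DMSO so agonist direction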
# Experimental: ATG_XSP2_multi-species_TRANS is a cell-based, multiplexed assay created by modifying the existing Attagene TRANS-FACTORIAL system to include a panel of nuclear receptors from some or all the following species: human (Homo sapiens), mouse (Mus musculus), frog (Xenopus laevis), zebrafish (Danio rerio), chicken (Gallus gallus), and turtle (Chrysemys picta). The ECOTOX-FACTORIAL format uses HepG2, a human liver cell line, with measurements taken at 24 hours after chemical dosing in a 24-well plate. Xsp2 included 3 nM 6-alpha-fluorotestosterone and 1.5 nM norgestrel to stimulate the androgen receptor.ATG_zfTRb_XSP2 is one of 29 assay components measured or calculated from the ATG_XSP2_multi-species_TRANS assay. It is designed to make measurements of mRNA induction, a form of inducible reporter, as detected with fluorescence intensity signals by Reverse transcription polymerase chain reaction (RT-PCR) and Capillary electrophoresis technology.The assay endpoint ATG_zfTRb_XSP2 was analyzed in the positive analysis fitting direction relative to DMSO as the negative control and baseline of activity. Using a type of inducible reporter, measures of mRNA for gain-of-signal activity can be used to understand the reporter gene at the transcription factor-level as they relate to the gene TR. Furthermore, this assay endpoint can be referred to as a primary readout, because this assay has produced multiple assay endpoints where this one serves a reporter gene function. To generalize the intended target to other relatable targets, this assay endpoint is annotated to the nuclear receptor intended target family, where the subfamily is non-steroidal.
# Human liver HepG2 cells are transiently transfected with multiple reporter transcription units (MRTUs) in 6-well plates using FuGene 6 reagent (Roche; 3 ml FuGene/1 mg DNA). The MRTU constructs are regulated by a cis-regulating element (promoter). […] A major difference between the CIS and TRANS system is that in CIS activities of endogenous TFs are measured, whereas the TRANS assay evaluates changes in activities of exogenous, chimeric NR-Gal4 proteins. […] At the end of 24 hour incubation, total RNA was isolated using TriZol reagent (Invitrogen). The isolated RNA is then reverse-transcribed using oligo(dT) primer and Mo-MLV reverse transcriptase (Invitrogen) with DNAse I (Ambion) treatment for 30 min. The one-tenth of the produced cDNA was amplified by PCR using Taq DNA polymerase (Invitrogen) and two reporter sequence-specific primers. The PCR products were fluorescently labeled by primer extension with 6-arboxyfluorescein (6-FAM) 5'-labeled reporter sequence-specific primer (2 min at 95 C, 20 s at 68 C and 10 min at 72 C) and these products were digested with 5U of HpaI (New England Biolabs) for 2h at 37 C. The fragments were purified using Qiaquick PCR columns (Qiagen), analyzed on an ABI 3130xL genetic analyzer (Applied Biosystems) with peak positions identified by using a set of X-rhodamine (ROX)-labeled MapMarker1000 molecular weight standards (BioVentures). The raw capillary electrophoresis data was processed using Attagraph software (Attagene).
# [6] = ATG_XTT_Cytotoxicity_XSP2: Cytotoxicity Assessment in the Attagene TRANS-FACTORIAL Multi-Species (XSP2) HepG2 Assay (AID 2283837)
# Experimental: ATG_XSP2_XTT_Cytotoxicity_multi-species is a cell-based, single-readout assay that uses HepG2, a human liver cell line, with measurements taken at 24 hours after chemical dosing in a 24-well plate.ATG_XTT_Cytotoxicity_XSP2 is an assay component measured from the ATG_XSP2_XTT_Cytotoxicity_multi-species assay. It is designed to make measurements of cell number, a form of viability reporter, as detected with fluorescence intensity signals by XTT cytotoxicity assay technology.Data from the assay component ATG_XTT_Cytotoxicity_XSP2 was analyzed into 1 assay endpoint. This assay endpoint, ATG_XTT_Cytotoxicity_XSP2, was analyzed in the positive analysis fitting direction relative to DMSO as the negative control and baseline of activity. Using a type of viability reporter, loss-of-signal activity can be used to understand changes in the viability. Furthermore, this assay endpoint can be referred to as a primary readout, because the performed assay has only produced 1 assay endpoint. […]
# Human liver HepG2 cells are transiently transfected with multiple reporter transcription units (MRTUs) in 6-well plates using FuGene 6 reagent (Roche; 3 ml FuGene/1 mg DNA). […] A major difference between the CIS and TRANS system is that in CIS activities of endogenous TFs are measured, whereas the TRANS assay evaluates changes in activities of exogenous, chimeric NR-Gal4 proteins. […]
# [7] = molecular target: human Thyroid hormone Receptor alpha (TRa), THRA (gene 7067) (UniProt P10827); test: ATG_hTRa_XSP2: Attagene TRANS-FACTORIAL Multi-Species (XSP2) HepG2 Assay for human Thyroid hormone Receptor alpha (TRa) (AID 2283838)
# Procedure, shortened: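 Reporter transcripts were read by RT-PCR with fluorescent primer extension, HpaI digestion and capillary electrophoresis. These came from HepG2 cells carrying multiplexed TRa-Gal4 TRANS constructs, harvested 24 hours after dosing. The medium also held 6-alpha-fluorotestosterone (3 nM) and norgestrel (1.5 nM), and increases were fitted against DMSO.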
# [8] = molecular target: frog Thyroid hormone Receptor alpha (TRa), thra-a (gene 397942) (UniProt P15204); test: ATG_frTRa_XSP2: Attagene TRANS-FACTORIAL Multi-Species (XSP2) HepG2 Assay for frog Thyroid hormone Receptor alpha (TRa) (AID 2283839);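 on AC50: AC50 reflects induction of frog TRa-driven reporter mRNA above DMSO baseline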
# Procedure, shortened: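 Read-out: fluorescent reporter-transcript fragments resolved by capillary electrophoresis after RT-PCR and HpaI cut. Human HepG2 liver cells carry a transfected frog TRα-Gal4 chimera driving a UAS reporter; 24 h exposure, DMSO baseline, positive-direction fit.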
# [9] = molecular target: human Thyroid hormone Receptor beta (TRb), THRB (gene 7068) (UniProt P10828); test: ATG_hTRb_XSP2: Attagene TRANS-FACTORIAL Multi-Species (XSP2) HepG2 Assay for human Thyroid hormone Receptor beta (TRb) (AID 2283840);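 further: actives raise reporter mRNA so potency reflects agonist-like gain of signal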
# Procedure, shortened: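 Read-out: reporter mRNA induction (RT-PCR, 6-FAM labeling, capillary electrophoresis), gain-of-signal relative to DMSO baseline. Transiently transfected HepG2 TRANS multiplex (NR-Gal4 chimeras, GAL4-UAS reporters), 24 h chemical exposure; medium contained 3 nM 6-alpha-fluorotestosterone plus 1.5 nM norgestrel.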
# [10] = CEETOX_H295R_11DCORT_noMTC: CeeTox H295R High-throughput Steroidogenesis Assay for 11-Deoxycortisol (11DCORT), maximum tolerated concentration (MTC) filtered results only (AID 2283911; active means hit-call score of the fitted dose curve at least 0.9, where 1 is the maximum; inactive means score below 0.9); settings: actives raise or lower the signal
# Procedure, shortened: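 H295R, OECD 456-based; 10 uM forskolin 48 h → compound (0.1% DMSO) 48 h → medium extracted, 11DCORT by LC-MS/MS. Gain/loss vs DMSO control, all concentrations kept regardless of MTT viability.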
# Chain of human Thyroid hormone Receptor beta (TRb), THRB (gene 7068) (P10828 whole entry, looked up, the tested form may be a part): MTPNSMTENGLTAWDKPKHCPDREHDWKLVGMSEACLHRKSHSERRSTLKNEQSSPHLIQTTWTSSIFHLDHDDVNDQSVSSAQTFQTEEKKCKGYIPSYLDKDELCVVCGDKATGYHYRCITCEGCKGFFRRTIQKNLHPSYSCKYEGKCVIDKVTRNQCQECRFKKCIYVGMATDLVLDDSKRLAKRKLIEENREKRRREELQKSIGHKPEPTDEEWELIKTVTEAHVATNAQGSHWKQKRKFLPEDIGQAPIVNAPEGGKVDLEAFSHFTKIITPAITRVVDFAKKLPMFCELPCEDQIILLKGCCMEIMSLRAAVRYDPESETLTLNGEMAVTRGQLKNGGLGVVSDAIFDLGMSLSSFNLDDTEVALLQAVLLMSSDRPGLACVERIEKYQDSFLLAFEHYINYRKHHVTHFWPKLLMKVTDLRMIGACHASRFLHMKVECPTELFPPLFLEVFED
# Chain of human Thyroid hormone Receptor alpha (TRa), THRA (gene 7067) (P10827 whole entry, looked up, the tested form may be a part): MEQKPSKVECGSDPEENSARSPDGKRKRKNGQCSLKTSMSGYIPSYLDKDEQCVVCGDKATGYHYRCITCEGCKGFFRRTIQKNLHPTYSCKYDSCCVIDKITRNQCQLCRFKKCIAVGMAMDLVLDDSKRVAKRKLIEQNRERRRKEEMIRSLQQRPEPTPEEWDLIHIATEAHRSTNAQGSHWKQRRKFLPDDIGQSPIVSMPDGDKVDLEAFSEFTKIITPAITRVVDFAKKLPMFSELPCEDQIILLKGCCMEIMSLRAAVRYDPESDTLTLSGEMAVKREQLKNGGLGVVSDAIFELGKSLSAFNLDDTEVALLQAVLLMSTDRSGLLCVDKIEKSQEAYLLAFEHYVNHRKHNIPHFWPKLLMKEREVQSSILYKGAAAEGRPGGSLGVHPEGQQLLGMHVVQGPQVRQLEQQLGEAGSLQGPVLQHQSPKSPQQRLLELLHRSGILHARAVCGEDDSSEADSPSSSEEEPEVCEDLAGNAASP
# Chain of zebrafish Thyroid Hormone Receptor beta (TRb), thrb (gene 30607) (Q9PVE4 whole entry, looked up): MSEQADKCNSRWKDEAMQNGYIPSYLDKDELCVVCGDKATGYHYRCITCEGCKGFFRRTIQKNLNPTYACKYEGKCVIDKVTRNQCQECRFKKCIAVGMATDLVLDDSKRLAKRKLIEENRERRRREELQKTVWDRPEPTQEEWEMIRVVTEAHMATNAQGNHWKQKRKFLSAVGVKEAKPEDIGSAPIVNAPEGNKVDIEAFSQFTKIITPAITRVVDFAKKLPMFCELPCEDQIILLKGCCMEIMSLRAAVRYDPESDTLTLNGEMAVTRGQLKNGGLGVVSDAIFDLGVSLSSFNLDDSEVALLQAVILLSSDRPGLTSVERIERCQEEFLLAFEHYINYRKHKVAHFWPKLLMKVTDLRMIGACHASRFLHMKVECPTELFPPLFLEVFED
# Chain of frog Thyroid hormone Receptor alpha (TRa), thra-a (gene 397942) (P15204 whole entry, looked up, the tested form may be a part): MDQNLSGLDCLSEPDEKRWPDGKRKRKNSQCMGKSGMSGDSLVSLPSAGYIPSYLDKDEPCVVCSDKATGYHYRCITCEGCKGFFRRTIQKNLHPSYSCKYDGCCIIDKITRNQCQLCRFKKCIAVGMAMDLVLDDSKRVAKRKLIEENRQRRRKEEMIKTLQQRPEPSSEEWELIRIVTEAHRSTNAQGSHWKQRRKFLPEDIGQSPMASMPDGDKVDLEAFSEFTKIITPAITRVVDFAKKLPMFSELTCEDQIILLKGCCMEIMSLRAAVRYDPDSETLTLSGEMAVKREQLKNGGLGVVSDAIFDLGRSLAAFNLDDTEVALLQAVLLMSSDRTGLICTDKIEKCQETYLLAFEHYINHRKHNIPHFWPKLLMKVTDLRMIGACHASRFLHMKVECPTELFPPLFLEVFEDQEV
smiles,measurement,setting,value
CCN(CC)C(=O)c1cc(S(=O)(=O)Cc2ccccc2)c(N2CCC(c3ccccc3)CC2)cc1N(CC)CCN(C)C,outcome,[1],inactive
same,outcome,[2],inactive
Cc1oc2c(NC(=O)c3c(Cl)cccc3Cl)cccc2c1C(C)(C)O,outcome,[2],inactive
Cc1cc2c(cc1C(F)(F)F)N(C(=O)Nc1ccc(Oc3cccnc3C)nc1)CC2,outcome,[1],inactive
same,AC50,[2],8.93 µM (active)
CC(C)(C)c1cc(/C=C2\SC(N)=NC2=O)cc(C(C)(C)C)c1O,outcome,[1],inactive
same,AC50,[2],4.96 µM (active)
CN(C)C(=O)C1(N2CCCCC2)CCN(CC[C@@]2(c3ccc(Cl)c(Cl)c3)CN(C(=O)c3ccccc3)CCO2)CC1,outcome,[1],inactive
same,outcome,[2],inactive
CCCCCCCCOC(=O)c1cc(O)c(O)c(O)c1,outcome,[1],inactive
same,outcome,[2],inactive
CC(C)(C)c1csc(-c2cc3cc(OCc4ccccc4CC(=O)O)ccc3o2)n1,AC50,[1],50 µM (active)
same,AC50,[2],9.92 µM (active)
CCOC(=O)O[C@H](C)OC(=O)c1ccc2c(c1)cc(C(=O)NC1CCN(C(C)C)CC1)n2Cc1cc(-c2ccc(Cl)s2)on1,outcome,[1],inactive
same,AC50,[2],9.92 µM (active)
O=c1c(-c2ccc(O)cc2)coc2cc(O)cc(O)c12,outcome,[3],inactive
same,outcome,[4],inactive
same,outcome,[5],inactive
same,outcome,[6],inactive
same,outcome,[7],inactive
same,outcome,[8],inactive
same,outcome,[9],inactive
CN(C)c1ccc(C(=C2C=CC(=[N+](C)C)C=C2)c2ccc(N(C)C)cc2)cc1,AC50,[1],17.4 µM (active)
same,AC50,[2],5.35 µM (active)
CN(C[C@@H](CC[N+]12CCC(C3CCCCC3)(CC1)CC2)c1ccc(Cl)c(Cl)c1)C(=O)c1cc(C(F)(F)F)cc(C(F)(F)F)c1,AC50,[1],66.3 µM (active)
same,AC50,[2],10.5 µM (active)
O=C(O)c1ccccc1C(=O)OCc1ccccc1,outcome,[10],inactive
CN1C(=O)N(c2ccccc2Br)Cc2cnc(Nc3ccc4c(c3)OCC(CO)O4)nc21 (stereo unspecified),outcome,[1],inactive
same,outcome,[2],inactive
CC(C)(O)c1ccc(CNC(=O)c2cccnc2Oc2ccc3nonc3c2)cc1,outcome,[2],inactive
same,outcome,[10],inactive
O=C(O)Cc1cc(I)c(Oc2ccc(O)c(I)c2)c(I)c1,AC50,[3],0.00328 µM (active)
same,outcome,[4],inactive
same,AC50,[5],0.504 nM (active) and 5.79 nM (active)
same,AC50,[8],0.519 nM (active) and 0.826 nM (active)
same,AC50,[1],88.5 µM (active)
same,outcome,[2],inactive
c1ccc(C[n+]2cccc3ccccc32)cc1,outcome,[10],inactive
CC1(C)NC(=O)N(c2ccc([N+](=O)[O-])c(C(F)(F)F)c2)C1=O,outcome,[3],inactive
same,outcome,[5],inactive
same,outcome,[6],inactive
same,outcome,[7],inactive
same,AC50,[8],66.4 µM (active)
same,outcome,[8],inactive
same,AC50,[9],148 µM (active)
same,outcome,[9],inactive

# Source: PubChem BioAssay (EPA / NIEHS)
